Source: PubChem BioAssay (National Center for Advancing Translational Sciences (NCATS))
Most compounds without a hit are left out; they make up all but 12% or so of the library.
BAZ2B inh – inhibitors of human BAZ2B bromodomain; Q9UIF8; AlphaScreen BAZ2B-H3K14Ac peptide displacement; Potency, µM (series often up to 114 µM), actives largely listed as inhibitors; hit rate 4.4% among 360,000; AID 504333; also: nearly all actives have a fitted effect of over 60% in size
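BAZ2B 50 nM plus b-H3(5-23)K14Ac 50 nM, PBS pH 7.4/0.01% Tween-20, 30 min RT; compound added (max 110 uM), 30 min RT; streptavidin donor/Ni-chelate acceptor beads 10 ug/mL final, 20 min dark; AlphaScreen read.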
Sfp inh – inhibitors of Bacillus subtilis Sfp phosphopantetheinyl transferase | hit rate 3.5% among 310,000 | Q9F4F7 | Biochemical Sfp PPTase activity, qHTS | AID 1490 | Potency, µM, most hits filed as inhibitors;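 also: the enzyme is Sfp with the accession as filed and its product quenches rhodamine fluorescence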
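Step 1, compound plus 15 nM Sfp-PPTase, 15 min, room temperature. Step 2, add rhodamine-CoA (5 uM) and BHQ-2-YbbR (12.5 uM). Step 3, read 525/598 nm fluorescence at 0 and 30 min.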
HP1b chromo inh – blocks HP1-beta chromodomain binding to methylated histone tails. P83916. AlphaScreen HP1-beta / biotin-H3K9me3 peptide binding. Potency, µM (top dose mostly 114 µM), actives largely listed as inhibitors. hit rate 0.56% among 390,000. AID 540317; also: nearly all actives have a fitted effect of over 70% in size
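AlphaScreen: HP1-beta (50 nM) preformed 30 min with biotin-H3(1-18)K9me3 peptide (50 nM) in PBS pH 7.4, 0.01% Tween-20. Compound added for 30 min at RT, then streptavidin donor/nickel chelate acceptor beads (10 ug/mL) for 30 min.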
JMJD2A Tudor – blocks the human JMJD2A Tudor domain | O75164 | AlphaScreen JMJD2A-Tudor / H3K4me3 peptide binding | Potency, µM (highest dose often 114 µM), usual class: inhibitors | hit rate 4.4% among 390,000 | AID 504339; also: nearly all actives have a fitted effect of over 50% in size
Target sequence (O75164 whole entry, looked up, the tested form may be a part): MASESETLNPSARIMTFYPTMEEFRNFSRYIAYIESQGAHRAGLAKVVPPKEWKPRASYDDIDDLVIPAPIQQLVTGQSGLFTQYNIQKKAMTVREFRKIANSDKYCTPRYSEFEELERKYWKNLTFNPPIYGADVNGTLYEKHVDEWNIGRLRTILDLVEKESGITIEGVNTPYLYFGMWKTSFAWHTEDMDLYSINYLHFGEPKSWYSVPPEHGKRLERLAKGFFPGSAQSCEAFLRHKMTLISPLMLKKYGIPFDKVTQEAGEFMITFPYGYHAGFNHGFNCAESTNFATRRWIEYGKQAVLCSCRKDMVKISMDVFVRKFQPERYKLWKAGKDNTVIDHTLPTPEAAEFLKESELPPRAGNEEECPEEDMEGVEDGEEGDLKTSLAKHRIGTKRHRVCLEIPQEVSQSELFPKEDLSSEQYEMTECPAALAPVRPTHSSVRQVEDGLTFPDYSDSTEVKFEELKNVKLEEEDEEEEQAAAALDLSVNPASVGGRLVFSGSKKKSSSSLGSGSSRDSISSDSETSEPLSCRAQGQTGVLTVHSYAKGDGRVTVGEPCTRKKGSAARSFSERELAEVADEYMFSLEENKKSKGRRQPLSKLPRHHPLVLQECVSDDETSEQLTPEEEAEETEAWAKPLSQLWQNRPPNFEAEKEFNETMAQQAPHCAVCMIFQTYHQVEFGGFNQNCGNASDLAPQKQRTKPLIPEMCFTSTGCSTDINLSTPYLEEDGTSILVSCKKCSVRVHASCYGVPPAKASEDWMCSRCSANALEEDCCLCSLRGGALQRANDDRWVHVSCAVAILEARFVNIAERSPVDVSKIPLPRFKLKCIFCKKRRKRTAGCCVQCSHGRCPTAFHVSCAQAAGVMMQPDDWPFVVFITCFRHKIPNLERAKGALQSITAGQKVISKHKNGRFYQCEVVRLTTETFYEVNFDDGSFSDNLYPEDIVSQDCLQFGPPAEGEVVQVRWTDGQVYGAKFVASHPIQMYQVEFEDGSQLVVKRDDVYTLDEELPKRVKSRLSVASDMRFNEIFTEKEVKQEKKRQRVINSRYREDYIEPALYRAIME
G9a block – inhibitors of human histone lysine methyltransferase G9a; Q96KQ7; G9a H3K9 monomethylation, AlphaScreen, 2 h; Potency, µM (series often up to 102 µM), actives largely listed as inhibitors; hit rate 8.8% among 350,000; also: nearly all actives have a fitted effect of over 75% in size
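Step 1: enzyme (final 20 nM) with compound, 15 min RT. Step 2: substrate peptide 500 nM and SAM 20 uM, 2 h RT. Step 3: anti-H3K9me1 antibody and AlphaScreen beads, 10 min, then plate read.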
A number is an active result; i = inactive; ? = inconclusive; nt = not tested or not shown; [ ] = dose if it differs, or a comment. Calls follow the shape of the dose curve; as a rule, active = well fitted curve in the direction sought with a large enough effect; inconclusive = small, poorly fitted or top-dose-only effect, or another doubt; inactive = no such curve, though single readings can be large; an effect the other way counts as inactive or inconclusive.

SMILES	BAZ2B inh	Sfp inh	HP1b chromo inh	JMJD2A Tudor	G9a block
Cc1nc(N2CCN(Cc3ccc4c(c3)OCO4)CC2)nc2c1C(=O)CC(c1ccco1)C2 (stereo not drawn)	?	i	i	?	39.8µM
CC12CCC(C(=O)N(CC(O)CN3CCN(Cc4ccccc4)CC3)C1=O)C2(C)C (stereo not drawn)	?	i	i	i	i[12.7 µM]
c1ccc(NC(c2ccccc2)c2ccncc2)cc1 (stereo not drawn)	i	i	i	i	31.6µM
Cc1ccc(N2CCN(C(=O)c3cn(C)c4ccc(S(=O)(=O)N(C)C)cc4c3=O)CC2C)cc1 (stereo not drawn)	nt	nt	i	i	?
Nc1ccc(-c2nc3ccccc3o2)cc1	i	i	i	39.8µM	i[2.33 µM]
CCOc1cccc(C2/C(=C(/O)c3ccc4c(c3)CC(C)O4)C(=O)C(=O)N2Cc2ccncc2)c1 (stereo not drawn)	i	i	i	22µM	nt
COCCNc1ncnc2ccc(-c3ccccc3C(F)(F)F)cc12	nt	56.2µM	nt	nt	i[0.501 µM]
Cn1c(=O)n(CC(=O)NCC2CCCO2)c(=O)c2c3c(sc21)CCCC3 (stereo not drawn)	i	i	i	i	i
O=C(CSc1nc2ccccc2nc1Cc1ccccc1)Nc1ccc2c(c1)OCO2	i	nt	i	i	i
O=C(CN1CCCc2ccccc21)N/N=C/c1ccccc1O	i	i	i	i	i
CCCSc1ncc(Cl)c(C(=O)Nc2c(C(=O)c3ccc(F)cc3)oc3ccccc23)n1	i	nt	i	i	i
c1ccc(-c2ccc3[nH]ccc3c2)cc1	i	nt	i	i	i[0.501 µM]
COC(=O)C1=C(C)N(Cc2ccco2)C(=O)N[C@H]1c1ccc(Br)cc1	?	?	nt	nt	50µM
CCCCN(C)C(=O)c1nc2ccccn2c1CN1CCC[C@H]1C(=O)OC	i	i	i	40µM	i
Cc1ccc(CNC(=O)CCCn2c(=O)[nH]c3ccc(Br)cc3c2=O)cc1	i	nt	i	i	i
CCc1cc2c(nc1CC)CCN(CC/C(C)=N/OC[C@@H](C)[C@H](OCc1ccccc1)C(C)C)C2	nt	i	nt	nt	nt
COc1ccc(OC)c(C2C(C(=O)c3ccco3)=C(O)C(=O)N2CCN2CCOCC2)c1 (stereo not drawn)	?	i	nt	nt	nt
COc1cccc(/C=N/NC(=O)c2cc(-c3ccccn3)nc3ccccc23)c1O	i	nt	i	56.2µM	i[12.7 µM]
COCc1nnc(NC(=O)c2ccc(Cl)cc2[N+](=O)[O-])s1	i	i	i	i	15.8µM
COc1ccccc1N1CCN(C(c2ccccc2)c2nnnn2Cc2ccccc2)CC1 (stereo not drawn)	nt	nt	i	i	nt
Cc1cc2c3c([nH]c2cc1S(=O)(=O)N1CCC2(CC1)OCCO2)CC(C)(C)CC3=O	i	i	i	i	i
COc1ccc(/C=C/C(=O)c2ccccc2O)cc1	?	?	i	63.1µM	44.7µM
Cc1nn(-c2ccccc2)c2c1C(c1cccs1)C(C#N)=C(N)O2 (stereo not drawn)	40µM	i	50µM	56µM	35µM
CCn1c(NC(=O)C2CCCCC2)nc2ccccc21	i	i	i	i	i
CCOC(=O)c1[nH]c2cc(OC)c(OC)cc2c1N	i	44.7µM	i	56.2µM	3.16µM
SMILES	BAZ2B inh	Sfp inh	HP1b chromo inh	JMJD2A Tudor	G9a block
CC(=O)[C@@H]1[C@@H](C(=O)c2ccc(F)cc2)[C@]2(C(=O)Nc3ccccc32)[C@H]2C=Cc3cc(F)ccc3N12	i	20µM	?	?	?
C#CCOCCOCCOCCNc1nc(OC)nc(N2CCN(C(=O)[C@H](CCCCN)n3cc(C(N)CO)nn3)CC2)n1 (stereo partly drawn)	?	i	nt	nt	i[12.7 µM]
COc1ccccc1OCc1nnc(SCC(=O)N2CCCCC2)n1-c1ccccc1	i	i	i	i	i
O=C(O)CCSc1nnc(-c2ccncc2)n1-c1ccccc1	i	i	i	i	i
COc1ccc(-n2c(=O)c(-c3cccc(C#N)c3)nc3cnc(N4CCNCC4)nc32)cc1	nt	i	nt	nt	i[0.501 µM]
CCCc1cc(C(=O)OC)c(NC(=O)CCCC(=O)O)s1	i	i	i	i	i
CC1CCC(NC(=S)NCCN(C)C)CC1 (stereo not drawn)	50µM	?	i	7.9µM	40µM
COc1ccc2c(c1)N(C)/C(=C/c1cccc[n+]1C)S2	?	i	i	?	35µM
CCn1c2ccccc2c2cc(/C=N/n3cn[nH]c3=S)ccc21	?	i	i	18µM	i[0.501 µM]
COc1ccc(CNc2nc3ccccc3n2Cc2ccc(C)cc2)cc1OC	?	i	i	i	79.4µM
CCc1ccc(NS(=O)(=O)c2cc(OC)ccc2OC)cc1	i	i	i	i	i
COC(=O)c1cc2oc3ccccc3c2n1CC(=O)Nc1ccc(N(C)C)cc1	i	nt	i	?	?
O=C(COC(=O)/C=C/c1ccc(Br)o1)Nc1ccccc1F	56µM	i	nt	nt	?
CCOC(=O)c1ccc(N(CC(=O)NC2CCCCC2)C(=O)CNC(=O)c2ccco2)cc1	i	i	i	i	i
CCOC(=O)CSc1nc(-c2ccccn2)ncc1OC	25.1µM	i	i	70.8µM	?
COc1cc(NC(=O)Cn2c(=O)n(Cc3ccccc3OC)c(=O)c3cccnc32)cc(OC)c1	i	nt	i	i	i
COc1ccc(C2C(C(C)=O)=C(O)C(=O)N2c2nccs2)c(OC)c1 (stereo not drawn)	?	i	i	i	39.8µM
Cc1cc([N+](=O)[O-])c(C)cc1-c1ccc(/C=N/NC(=O)c2cccnc2)o1	?	i	i	i	45µM
CCOC(=O)c1cc(-c2ccccc2)n(-c2cccc(C(=O)N(C)c3ccc(C)cc3)c2)c1C	?	nt	i	?	16µM
COc1ccc(NS(=O)(=O)c2ccc(C(=O)N(C)Cc3ccc(C)o3)cc2)cc1	nt	nt	i	i	nt
CSc1nc(-c2ccco2)nn1C(=O)c1ccccc1	?	14.1µM	i	i	?
CC(C)(C)c1ccc(C(=O)NNC(=O)c2ccc(Cl)cc2)cc1	i	i	i	i	i
Cc1ccc(CNc2nc(-c3ccco3)nn2S(C)(=O)=O)cc1	i	nt	i	i	i
COc1ccccc1N=Nc1c(O)[nH]c2ccc(Br)cc12	i	i	i	45µM	i
COc1ccc(C#CC2C=CC(Oc3cc(C)cc(C)c3)C(CO)O2)cc1 (stereo not drawn)	nt	i	nt	nt	nt
SMILES	BAZ2B inh	Sfp inh	HP1b chromo inh	JMJD2A Tudor	G9a block
COc1cccc(CN2CC34CC(c5ccc(C(C)=O)cc5)C(CC3S2(=O)=O)O4)c1 (stereo not drawn)	nt	i	i	i	nt
Cc1ccccc1OCC(=O)Nc1cc(-c2cccc(Br)c2)nn1-c1ccccc1	i	nt	i	i	i
CC(=O)c1ccc(-c2ccc(C(=O)NC3CC(C)(C)NC(C)(C)C3)o2)cc1	i	nt	i	i	40µM
O=C1Nc2ccccc2/C1=C/c1ccccc1Cl	i	i	i	i	i
O=C(CN1C(=O)C2CC=C(Cl)CC2C1=O)Nc1ccc(C(=O)O)cc1 (stereo not drawn)	i	i	i	i	13µM
S=C(NCCCN1CCOCC1)N1CCN(c2nc(-c3ccccc3)cs2)CC1	?	44.7µM	i	?	56.2µM
O=C(NOC(=O)c1ccccc1F)c1ccc(OC(F)F)cc1	i	i	i	i	i
COc1ccc(NC(=O)c2cccc(N3C(=O)C4C5CCC(C5)C4C3=O)c2)cc1 (stereo not drawn)	i	i	i	i	i
COc1ccc(/C=C/C(=O)Nc2ccc(Cl)c(Cl)c2)cc1OC	i	nt	i	i	i
Cc1ccccc1Nc1c(-c2ccccn2)nc2c(C)cccn12	14.1µM	i	?	39.8µM	44.7µM
